Data: ChEMBL document CHEMBL3988442, “University of Dundee, Small-Polar-MMV Screening Library” (2021)
For some of these results: Results with a measured potency or affinity are listed apart.

What was measured:
Set-up in all cases: scale not given: direction of the effect not stated beside the values
[1] = molecular target: Protein translocase subunit SecA (Escherichia coli (strain K12)) (UniProt P10408); experiment: Assay to Identify E. coli SecA ATPase Inhibitors; format: functional; conditions: 30 µM
[2] = molecular target: T1, Ubiquitin-activating enzyme e1, putative (Leishmania donovani (strain BPK282A1)) (UniProt E9BSI1); experiment: Leishmania donovani Ubiquitin Activating Enzyme (LdE1); format: functional; conditions: 30 µM
T1 sequence (whole entry): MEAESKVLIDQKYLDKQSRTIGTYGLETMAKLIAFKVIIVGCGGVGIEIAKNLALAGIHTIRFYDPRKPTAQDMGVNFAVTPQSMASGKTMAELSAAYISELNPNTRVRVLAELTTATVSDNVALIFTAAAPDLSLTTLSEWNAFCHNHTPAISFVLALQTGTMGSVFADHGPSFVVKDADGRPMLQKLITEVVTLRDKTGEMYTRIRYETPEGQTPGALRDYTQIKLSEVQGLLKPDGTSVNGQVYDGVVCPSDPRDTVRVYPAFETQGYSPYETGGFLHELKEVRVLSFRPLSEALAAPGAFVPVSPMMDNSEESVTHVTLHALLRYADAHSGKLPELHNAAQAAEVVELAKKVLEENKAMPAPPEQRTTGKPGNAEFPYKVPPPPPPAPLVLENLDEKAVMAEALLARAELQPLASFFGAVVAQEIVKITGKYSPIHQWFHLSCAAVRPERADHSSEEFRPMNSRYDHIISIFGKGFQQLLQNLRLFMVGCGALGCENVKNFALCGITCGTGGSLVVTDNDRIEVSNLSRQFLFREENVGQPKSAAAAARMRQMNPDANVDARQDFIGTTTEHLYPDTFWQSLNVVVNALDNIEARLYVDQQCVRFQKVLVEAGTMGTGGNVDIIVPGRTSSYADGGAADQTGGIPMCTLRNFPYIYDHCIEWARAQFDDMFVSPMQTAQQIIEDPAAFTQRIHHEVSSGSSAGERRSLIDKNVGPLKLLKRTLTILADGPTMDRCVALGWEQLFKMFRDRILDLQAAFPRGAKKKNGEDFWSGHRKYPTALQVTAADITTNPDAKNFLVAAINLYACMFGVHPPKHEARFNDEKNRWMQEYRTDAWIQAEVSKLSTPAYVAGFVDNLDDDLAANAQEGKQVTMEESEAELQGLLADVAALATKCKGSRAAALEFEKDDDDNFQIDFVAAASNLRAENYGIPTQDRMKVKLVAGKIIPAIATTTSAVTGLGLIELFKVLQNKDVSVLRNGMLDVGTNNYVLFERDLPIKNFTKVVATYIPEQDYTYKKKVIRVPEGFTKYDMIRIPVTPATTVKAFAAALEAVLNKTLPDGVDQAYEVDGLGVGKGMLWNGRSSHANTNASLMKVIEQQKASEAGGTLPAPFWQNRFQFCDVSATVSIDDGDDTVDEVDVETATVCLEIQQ

[3] = molecular target: AMP-activated protein kinase, AMPK (Homo sapiens) (UniProt P54646+O43741+P54619+Q9UGJ0+Q9Y478+Q13131+Q9UGI9); experiment: AMP-dependent Kinase enzyme assay. An in vitro enzyme assay that detects ADP turnover that is directly proportional to AMPK activity. This uses naive AMPK that is activated during the assay with MK-8722; format: functional; conditions: 30 µM
[4] = molecular target: Sialic acid-binding Ig-like lectin 9 (Homo sapiens) (UniProt Q9Y336); experiment: Hs-Siglec9 ALPHAscreen SOP 20170721; conditions: 10 µM
Trypanosoma cruzi = experiment: Trypanosoma cruzi phosphomannomutase and mannose-1-phosphate guanylyltransferase assay; format: functional; conditions: 10 µM
[5] = molecular target: T2, Arginase-2, mitochondrial (Homo sapiens) (UniProt P78540); experiment: in vitro enzyme assay to detect the production of urea directly proportional to the activity of Arginase II; format: functional; conditions: 33.3 µM; further: in the data most compounds retested in dose-response had high values
T2 sequence (whole entry): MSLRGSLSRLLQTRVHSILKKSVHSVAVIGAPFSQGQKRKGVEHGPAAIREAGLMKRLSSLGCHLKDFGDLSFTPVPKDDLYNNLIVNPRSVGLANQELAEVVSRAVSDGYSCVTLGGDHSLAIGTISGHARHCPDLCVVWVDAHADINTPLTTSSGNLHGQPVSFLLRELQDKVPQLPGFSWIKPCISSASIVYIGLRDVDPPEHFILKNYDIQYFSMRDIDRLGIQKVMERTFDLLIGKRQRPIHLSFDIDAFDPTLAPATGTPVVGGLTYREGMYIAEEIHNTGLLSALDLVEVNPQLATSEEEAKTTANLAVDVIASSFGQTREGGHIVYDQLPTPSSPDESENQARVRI

[6] = molecular target: T3, Proteasome subunit beta (Trypanosoma cruzi) (UniProt O96673); experiment: Trypanosoma cruzi proteasome chymotrypsin-like activity (TcProtChymo) assay.; further: in the data most compounds retested in dose-response had high values; format: functional; conditions: 9.37 µM
T3 sequence (whole entry): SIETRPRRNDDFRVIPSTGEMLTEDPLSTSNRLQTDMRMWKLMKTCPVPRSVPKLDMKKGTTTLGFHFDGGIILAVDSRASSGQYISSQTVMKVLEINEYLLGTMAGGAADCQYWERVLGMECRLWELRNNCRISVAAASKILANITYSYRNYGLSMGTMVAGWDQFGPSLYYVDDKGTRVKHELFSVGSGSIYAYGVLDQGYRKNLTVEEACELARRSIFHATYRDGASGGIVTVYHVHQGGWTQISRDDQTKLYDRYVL

Homo sapiens = species on record: Homo sapiens; experiment: To identify inhibition of the IFN signalling (Jak-Stat) pathway via expression of an eGFP reporter gene under the control of an IFN-stimulated response element (ISRE) containing MxA promoter.; format: functional; conditions: 30 µM
[7] = molecular target: T4, Tyrosyl-tRNA synthetase, putative (Trypanosoma cruzi (strain CL Brener)) (UniProt Q4DSP6); experiment: Trypanosoma cruzi tyrosyl tRNA synthetase (TcYRS) _High Tyrosine SOP; format: functional; conditions: 30 µM; further: in the data most compounds retested in dose-response had high values
T4 sequence (whole entry): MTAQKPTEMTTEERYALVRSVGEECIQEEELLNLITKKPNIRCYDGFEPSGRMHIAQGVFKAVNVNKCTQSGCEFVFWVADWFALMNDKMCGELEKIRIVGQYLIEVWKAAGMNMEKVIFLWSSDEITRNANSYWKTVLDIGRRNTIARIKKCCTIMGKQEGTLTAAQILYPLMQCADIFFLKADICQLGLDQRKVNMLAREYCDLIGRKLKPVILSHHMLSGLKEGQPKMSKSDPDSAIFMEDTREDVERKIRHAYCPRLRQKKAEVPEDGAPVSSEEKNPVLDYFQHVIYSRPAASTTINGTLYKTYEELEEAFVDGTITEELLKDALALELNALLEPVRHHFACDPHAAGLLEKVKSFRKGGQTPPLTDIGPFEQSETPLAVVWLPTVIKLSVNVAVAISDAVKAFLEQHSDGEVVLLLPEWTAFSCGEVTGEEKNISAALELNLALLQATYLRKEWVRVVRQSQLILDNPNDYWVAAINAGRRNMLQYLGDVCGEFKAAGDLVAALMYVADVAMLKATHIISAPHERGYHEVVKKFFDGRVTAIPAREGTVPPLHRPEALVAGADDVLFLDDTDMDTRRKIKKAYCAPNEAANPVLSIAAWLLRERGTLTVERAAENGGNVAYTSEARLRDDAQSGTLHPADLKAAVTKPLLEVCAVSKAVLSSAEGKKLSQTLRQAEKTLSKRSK

[8] = molecular target: T4, Tyrosyl-tRNA synthetase, putative (Trypanosoma cruzi (strain CL Brener)); experiment: Trypanosoma cruzi tyrosyl tRNA synthetase (TcYRS) SOP; format: functional; conditions: 30 µM
[9] = molecular target: Chromo domain-containing protein 1 (Saccharomyces cerevisiae (strain ATCC 204508 / S288c) (Baker's yeast)) (UniProt P32657); experiment: ScCHD-1 Enzyme Inhibition Assay; format: functional; conditions: 30 µM; further: in the data most compounds retested in dose-response had high values
Sequence of Chromo domain-containing protein 1 (Saccharomyces cerevisiae (strain ATCC 204508 / S288c) (Baker's yeast)) (P32657 whole entry, the tested form may be a part): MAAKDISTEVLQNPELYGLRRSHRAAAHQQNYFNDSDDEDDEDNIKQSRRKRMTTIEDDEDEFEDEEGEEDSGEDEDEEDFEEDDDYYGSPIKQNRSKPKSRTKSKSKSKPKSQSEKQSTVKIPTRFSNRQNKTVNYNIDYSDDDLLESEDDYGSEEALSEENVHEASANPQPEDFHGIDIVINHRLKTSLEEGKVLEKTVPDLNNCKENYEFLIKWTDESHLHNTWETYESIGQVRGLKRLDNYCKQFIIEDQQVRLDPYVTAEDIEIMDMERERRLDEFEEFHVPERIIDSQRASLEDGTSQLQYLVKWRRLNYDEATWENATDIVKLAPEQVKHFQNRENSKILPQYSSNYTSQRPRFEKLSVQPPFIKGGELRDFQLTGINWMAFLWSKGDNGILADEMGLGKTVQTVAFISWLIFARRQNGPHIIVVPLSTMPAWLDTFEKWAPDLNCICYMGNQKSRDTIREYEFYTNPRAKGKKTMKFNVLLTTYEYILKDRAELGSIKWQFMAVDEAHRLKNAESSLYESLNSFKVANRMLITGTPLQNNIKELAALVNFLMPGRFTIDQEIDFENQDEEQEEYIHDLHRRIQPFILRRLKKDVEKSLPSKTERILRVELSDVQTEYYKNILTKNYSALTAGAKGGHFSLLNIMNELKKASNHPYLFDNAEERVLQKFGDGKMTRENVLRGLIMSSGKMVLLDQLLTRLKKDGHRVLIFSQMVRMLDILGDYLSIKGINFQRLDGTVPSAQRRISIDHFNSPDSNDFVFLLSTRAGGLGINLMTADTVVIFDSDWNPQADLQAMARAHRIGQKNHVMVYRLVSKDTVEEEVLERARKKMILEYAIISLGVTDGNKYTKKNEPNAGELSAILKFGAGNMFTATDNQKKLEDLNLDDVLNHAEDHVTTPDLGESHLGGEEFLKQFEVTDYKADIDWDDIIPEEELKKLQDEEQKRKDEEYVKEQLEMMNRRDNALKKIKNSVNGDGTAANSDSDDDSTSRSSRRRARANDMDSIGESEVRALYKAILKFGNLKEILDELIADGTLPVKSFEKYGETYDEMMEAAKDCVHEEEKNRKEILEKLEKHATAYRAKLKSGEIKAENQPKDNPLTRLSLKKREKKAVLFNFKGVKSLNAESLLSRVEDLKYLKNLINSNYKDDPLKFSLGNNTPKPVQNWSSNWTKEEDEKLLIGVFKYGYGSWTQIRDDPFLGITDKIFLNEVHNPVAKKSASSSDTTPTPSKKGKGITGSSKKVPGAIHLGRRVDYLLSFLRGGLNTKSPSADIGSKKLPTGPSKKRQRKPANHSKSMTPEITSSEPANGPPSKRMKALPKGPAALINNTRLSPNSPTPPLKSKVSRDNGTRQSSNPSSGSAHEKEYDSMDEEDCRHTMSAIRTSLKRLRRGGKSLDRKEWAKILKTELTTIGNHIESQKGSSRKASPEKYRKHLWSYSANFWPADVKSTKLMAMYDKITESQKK

Sequence of Sialic acid-binding Ig-like lectin 9 (Homo sapiens) (Q9Y336 whole entry): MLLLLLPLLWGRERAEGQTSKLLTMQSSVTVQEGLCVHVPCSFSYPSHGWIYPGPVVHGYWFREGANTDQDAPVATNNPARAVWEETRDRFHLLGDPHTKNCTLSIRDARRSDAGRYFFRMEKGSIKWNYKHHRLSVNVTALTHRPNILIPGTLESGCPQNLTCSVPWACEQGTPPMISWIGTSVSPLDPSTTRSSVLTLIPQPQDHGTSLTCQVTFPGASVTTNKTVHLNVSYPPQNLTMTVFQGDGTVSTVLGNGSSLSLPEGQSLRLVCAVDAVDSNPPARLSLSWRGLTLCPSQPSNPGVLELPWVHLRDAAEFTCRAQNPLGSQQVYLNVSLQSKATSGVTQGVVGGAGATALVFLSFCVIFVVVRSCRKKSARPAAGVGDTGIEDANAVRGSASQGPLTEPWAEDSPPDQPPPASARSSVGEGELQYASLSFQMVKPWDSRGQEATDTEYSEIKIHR
Sequence of Protein translocase subunit SecA (Escherichia coli (strain K12)) (P10408 whole entry): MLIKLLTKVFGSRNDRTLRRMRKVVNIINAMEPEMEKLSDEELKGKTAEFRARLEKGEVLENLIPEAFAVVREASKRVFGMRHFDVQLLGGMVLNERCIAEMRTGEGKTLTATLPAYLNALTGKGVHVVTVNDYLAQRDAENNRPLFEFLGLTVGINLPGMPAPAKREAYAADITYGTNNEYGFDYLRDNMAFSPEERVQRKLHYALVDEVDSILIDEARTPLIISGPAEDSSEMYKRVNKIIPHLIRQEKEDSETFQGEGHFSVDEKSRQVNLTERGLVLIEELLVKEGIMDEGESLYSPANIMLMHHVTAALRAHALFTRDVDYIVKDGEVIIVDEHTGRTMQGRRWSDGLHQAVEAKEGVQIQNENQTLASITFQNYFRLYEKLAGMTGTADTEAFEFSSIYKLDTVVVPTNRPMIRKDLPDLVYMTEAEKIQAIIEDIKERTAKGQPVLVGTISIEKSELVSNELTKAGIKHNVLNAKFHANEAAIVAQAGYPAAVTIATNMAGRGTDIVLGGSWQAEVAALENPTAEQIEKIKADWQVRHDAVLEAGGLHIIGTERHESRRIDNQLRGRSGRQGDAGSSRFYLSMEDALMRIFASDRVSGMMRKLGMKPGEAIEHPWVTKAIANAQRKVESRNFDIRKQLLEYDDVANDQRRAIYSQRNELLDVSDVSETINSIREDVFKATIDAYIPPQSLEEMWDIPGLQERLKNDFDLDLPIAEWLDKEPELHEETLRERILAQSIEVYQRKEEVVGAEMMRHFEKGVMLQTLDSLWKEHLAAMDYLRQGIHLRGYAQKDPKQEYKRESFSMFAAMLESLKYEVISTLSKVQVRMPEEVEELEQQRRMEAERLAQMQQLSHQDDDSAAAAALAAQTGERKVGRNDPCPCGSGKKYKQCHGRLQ

SMILES	Percent Effect [1] [%]	Percent Effect [2] [%]	Percent Effect [3] [%]	Percent Effect [4] [%]	Percent Effect (Trypanosoma cruzi) [%]	Percent Effect [5] [%]	Percent Effect [6] [%]	Percent Effect (Homo sapiens) [%]	Percent Effect [7] [%]	Percent Effect [8] [%]	Percent Effect [9] [%]
COc1cc(C2CC(=O)Oc3cc(C)[nH]c(=O)c32)ccc1OC(F)F (stereo not given)	-2.55	17.3	-1.47	-4.76	-5.3	-6.16	19	7.6	3.17	12.8	-13
Cc1cc(C(F)(F)F)nn1CC(C)C(=O)Nc1ccncc1 (stereo not given)	-6.4	6.67	-0.198	8.65	0.786	-2.64	10.9	19.9	1.06	-12.8	-5.12
CNC(=O)[C@H]1C[C@H]2OCC[C@H]2N(Cc2cccc3ccccc23)C1	-2.27	10.4	2.57	2.56	-0.296	-3.23	8.01	-0.999	3.17	8.97	-9.11
Cc1nn(C)c(C)c1C1CCCN1C(=O)CCCn1cccn1 (stereo not given)	0.0877	0	3.67	-4.76	-6.07	10.1	-2.45	9.1	0.493	-6.17	1.61
CC(C)C(C(=O)N1CCN(Cc2ccncc2)CC1)n1cncn1 (stereo not given)	-4.08	7.79	4.2	5.43	0.0983	-11	3.83	-1.24	3.23	11.1	2.61
